Bioassay records: PubChem, National Center for Advancing Translational Sciences (NCATS)
In the library only some 10% were active in any assay of this set; here they are far more common.
HPGD inh – blocks human HPGD enzyme activity; P15428; purified HPGD, NADH fluorescence kinetic, PGE2 substrate; Potency, µM, for inactives: top-dose activity change, negative = inhibition, most hits filed as inhibitors; actives 4.3% (n = 150,000); AID 894; note: potency is the fitted concentration of half-maximal effect
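NADH formation kinetics: reaction with 30 uM PGE2 and 1 mM NAD+ (final), 20 nM enzyme, Tris-HCl pH 8 with Tween 20, after 15 min compound preincubation at room temperature. Fluorescence change, last versus first of five reads.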
ALDH1A1 block – ALDH1A1 (human) enzyme inhibition; Purified ALDH1A1, NADH fluorescence, propionaldehyde substrate; Potency, µM (titrated, usually from 75.3 µM), inactives show top-dose activity, negative = inhibition, most hits filed as inhibitors; actives 7.3% (n = 220,000); AID 1030;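 note: potency is the fitted concentration of half-maximal effect; plate controls were no enzyme wells and a reference inhibitor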
LMNA splice mod – LMNA splicing modulation | actives 0.01% (n = 200,000) | Potency, µM (top dose mostly 46.1 µM), inactives show at the top dose ratio change, negative = inhibition, most hits filed as inhibitors | HeLa LMNA splicing GFP/RFP minigene ratio, 48 h; active = well fitted inhibition curve with a large enough effect in the signal ratio, with a control signal flat, not every such curve was filed as active; inconclusive = small, poorly fitted or top-dose-only effect, or effect the other way, or a change in a side signal; the % refers to the signal ratio; note: potency is the fitted concentration of half-maximal effect
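Read-out is the ratio of GFP to DsRed2 object intensity, acquired by 488 nm laser-scanning cytometry on HeLa lamin A-EGFP minigene reporter cells. Compound incubation 48 hrs at 37 °C in Opti-MEM with 2% FBS; DMSO 0.5% final.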
12-hLO inh – blocks human 12-lipoxygenase activity; P18054; purified 12-hLO, xylenol orange hydroperoxide absorbance; Potency, µM (series often up to 57.1 µM), for the others: at the top dose activity change, negative = inhibition, hits mostly inhibitors; actives 0.12% (n = 150,000); AID 1452; active = well fitted inhibition curve with a large enough effect; inconclusive = small, poorly fitted or top-dose-only effect; note: potency is the fitted concentration of half-maximal effect; nearly all actives have a fitted effect of over 55% in size
Target sequence (P18054 whole entry, looked up): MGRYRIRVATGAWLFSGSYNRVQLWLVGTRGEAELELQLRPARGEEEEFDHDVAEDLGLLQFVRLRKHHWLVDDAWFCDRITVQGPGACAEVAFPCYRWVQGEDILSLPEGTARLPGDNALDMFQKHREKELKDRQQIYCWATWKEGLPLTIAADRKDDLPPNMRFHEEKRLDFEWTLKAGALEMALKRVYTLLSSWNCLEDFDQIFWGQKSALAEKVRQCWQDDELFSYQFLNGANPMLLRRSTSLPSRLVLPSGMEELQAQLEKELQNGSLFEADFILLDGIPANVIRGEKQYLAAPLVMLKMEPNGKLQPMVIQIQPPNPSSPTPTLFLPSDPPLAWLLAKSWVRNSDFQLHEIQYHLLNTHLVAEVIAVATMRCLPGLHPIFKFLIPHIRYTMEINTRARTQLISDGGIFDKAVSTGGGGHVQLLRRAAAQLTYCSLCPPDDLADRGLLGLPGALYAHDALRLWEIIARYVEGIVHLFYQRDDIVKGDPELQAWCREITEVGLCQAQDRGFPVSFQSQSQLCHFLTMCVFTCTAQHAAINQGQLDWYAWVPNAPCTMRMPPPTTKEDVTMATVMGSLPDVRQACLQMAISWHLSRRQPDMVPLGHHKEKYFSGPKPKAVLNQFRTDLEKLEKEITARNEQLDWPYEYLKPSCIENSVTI
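Purified human 12hLO (150 nM final) was preincubated with compounds for 15 min at room temperature in 25 mM Hepes pH 7.0, 0.01% Triton X-100, then reacted with 40 uM arachidonic acid for 30 min. Hydroperoxide was detected with ferrous iron/xylenol orange.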
PNC inhibitor – blocks assembly of the perinucleolar compartment; AID 2417; PC3M PTB-GFP, PNC prevalence imaging, 16 h; hits give low values; actives 3.1% (n = 140,000); activity change (PNC), negative = inhibition, % at 10 µM;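 active = readout at or below -70, meaning at least 70% loss of cells showing the perinucleolar compartment, a nuclear body marking cancer cells; inconclusive = readout between -30 and a set limit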;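 note: plate controls were DMSO wells for no effect and camptothecin positive control wells for full effect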
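Compounds are pinned in duplicate onto adhered PC3M cells stably expressing GFP-tagged PTB and incubated 16 h at 37 C. Cells are then fixed, nuclei stained with Hoechst, and PNC-positive cells counted.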
Starred values were filed as active, the others as inactive; [ ] = remark or other dose. Unless noted, calls come from the whole dose curve; as a rule, active = well fitted inhibition curve with a large enough effect (not every such curve was filed as active); inconclusive = small, poorly fitted or top-dose-only effect, or another doubt; inactive = no such curve, though single readings can be large or run the other way. Unless noted, % is set by controls: 0 for no effect and ±100 for the full control effect.

Screening CC1(C)C(=O)Nc2ccccc2N1C(=O)COc1ncnc2c(Cl)cc(Cl)cc12 returned ALDH1A1 block 28.2µM*, LMNA splice mod -12.4%, 12-hLO inh -8.0% and PNC inhibitor 8.1.
`COc1ccc(S(=O)(=O)N(Cc2cccs2)C2CCCC2)cc1` gave HPGD inh -11.7%, ALDH1A1 block 8.91µM*, LMNA splice mod 0.8%, 12-hLO inh 1.4% and PNC inhibitor -9.7.
Screening COc1ccc(-c2nnc(SCC(=O)N3c4ccccc4Sc4ccccc43)o2)cc1 returned HPGD inh -13.3%, ALDH1A1 block 8.5%, LMNA splice mod -3.6%, 12-hLO inh 5.3% and PNC inhibitor -100.0*.
`Oc1ccc(C=Nc2cccc3ncccc23)c(O)c1` gave HPGD inh -6.7%, ALDH1A1 block -1.8%, LMNA splice mod -14.3%, 12-hLO inh 0.2% and PNC inhibitor -11.2.
`COc1cc(CN(C2CCCCC2)S(=O)(=O)c2ccc(S(=O)(=O)N(C)C3CCCCC3)cc2)cc(OC)c1OC` gave HPGD inh -5.8%, ALDH1A1 block inconclusive, LMNA splice mod -6.7%, 12-hLO inh 2.6% and PNC inhibitor 58.5.
COc1ccc(C(=O)Cn2nnc(-c3ccccc3NC(=O)C3CCCCC3)n2)cc1 was read as HPGD inh -13.2%, ALDH1A1 block 0.282µM*, LMNA splice mod inconclusive, 12-hLO inh 9.1% and PNC inhibitor 14.7.
COc1ccc(N2CCN(Cc3nc4c(c(=O)n(C)c(=O)n4C)n3CCc3ccccc3)CC2)cc1 was read as HPGD inh -11.1%, ALDH1A1 block inconclusive, LMNA splice mod -10.1%, 12-hLO inh 0.9% and PNC inhibitor -24.9.
COc1ccc(CC2CCOC2=O)cc1 (centres undefined) was read as HPGD inh -14.9%, ALDH1A1 block 2.0%, LMNA splice mod 4.2%, 12-hLO inh -4.0% and PNC inhibitor -126.5*.
`COc1ccc(CNc2cc(-c3ccccc3OC)ncn2)c(OC)c1` gave ALDH1A1 block 0.7% and LMNA splice mod inconclusive.
CCOC(=O)N1CCN(C(=O)CN(c2cccc(C)c2)S(=O)(=O)c2ccccc2)CC1 was read as HPGD inh 0.8%, ALDH1A1 block -5.1%, LMNA splice mod inconclusive, 12-hLO inh -5.6% and PNC inhibitor 0.4.
Screening Nc1cc(C(F)(F)F)cc2c1SCC(=O)N2 returned HPGD inh -7.4%, ALDH1A1 block 10.8%, LMNA splice mod -7.0%, 12-hLO inh 0.4% and PNC inhibitor inconclusive.
Screening Cc1cc(NC(=O)CSc2nncn2-c2ccccc2)no1 returned ALDH1A1 block 0.4%.
For C/C(CCCO)=N/Nc1ccc([N+](=O)[O-])cc1[N+](=O)[O-] the results were ALDH1A1 block -3.8%.
CCCCCCCCCCC/C=C\C(C)(C)/C=C\CCCC(=O)O was read as HPGD inh -4.5%, ALDH1A1 block -11.8%, LMNA splice mod -10.6% and 12-hLO inh 1.4%.
CN1CCN(c2ncc3nc(-c4cccc(C#N)c4)c(=O)n(C[C@H]4CCCO4)c3n2)CC1 was read as ALDH1A1 block inconclusive and LMNA splice mod -10.5%.
`CCCCCCC(=O)N/N=C/Cc1ccccc1` gave HPGD inh -20.7%, ALDH1A1 block 12.6µM*, LMNA splice mod 4.8%, 12-hLO inh 0.6% and PNC inhibitor inconclusive.
For COc1ccc2nc(SCC(=O)N(C)C3CCCCC3)c(C#N)cc2c1 the results were HPGD inh inconclusive, ALDH1A1 block 25.1µM*, LMNA splice mod inconclusive, 12-hLO inh -6.8% and PNC inhibitor 34.3.
COc1ccc(-c2n[nH]c(=S)n2/N=C/C=C/c2ccccc2OC)cc1 was read as HPGD inh 1.26µM*, ALDH1A1 block 1.1%, LMNA splice mod inconclusive, 12-hLO inh 3.4% and PNC inhibitor 49.7.
Screening COc1ccccc1NC(=O)CNC(=O)c1ccccc1C returned HPGD inh 20µM*, ALDH1A1 block -10.9%, LMNA splice mod -2.9%, 12-hLO inh 10.7% and PNC inhibitor -108.1*.
O=C(CSc1nc2ccccc2s1)N1CCCCC1 was read as HPGD inh 2.82µM*, ALDH1A1 block 4.47µM*, LMNA splice mod 0.3%, 12-hLO inh -4.2% and PNC inhibitor inconclusive.
CC(C)C1=C[C@@]23CC[C@@H]4[C@](C)(CCC[C@@]4(C)C(=O)O)[C@@H]2C[C@@H]1[C@@H](C(=O)O)[C@@H]3C(=O)O was read as HPGD inh -6.1%, ALDH1A1 block 12.8%[13.5 µM] and 12-hLO inh 0.8%[11.4 µM].
For O=C(CN1C(=O)NC2(CCCCCCC2)C1=O)NCc1ccc2c(c1)OCO2 the results were HPGD inh 31.6µM*, ALDH1A1 block -0.6%, LMNA splice mod -3.7%, 12-hLO inh -1.0% and PNC inhibitor -19.1.
`O=C(O)c1ccc(N2CCCCC2)cc1` gave HPGD inh -14.3%, ALDH1A1 block 1.8%, LMNA splice mod 0.3%, 12-hLO inh -3.3% and PNC inhibitor 12.4.
CCC1(C)SC(N)=NN1C(C)=O (centres undefined) was read as ALDH1A1 block 7.2% and LMNA splice mod 14.5%[46 µM].
For CCN(CC)S(=O)(=O)c1ccc(-c2nnc(SCC(=O)Nc3ccc(OC)cc3)o2)cc1 the results were HPGD inh -15.4%, ALDH1A1 block -3.9%, LMNA splice mod -4.5%, 12-hLO inh -2.2% and PNC inhibitor 53.3.
For CS(=O)(=O)Nc1ccc(C(=O)NCC2CCCO2)cc1 (centres undefined) the results were HPGD inh -10.8%, ALDH1A1 block 6.5%, LMNA splice mod -1.8%, 12-hLO inh 4.1% and PNC inhibitor -24.5.
CCOC(=O)c1sc(=S)n(-c2ccc(C)cc2)c1SC was read as HPGD inh inconclusive, ALDH1A1 block 22.4µM*, LMNA splice mod -2.5%, 12-hLO inh -12.5% and PNC inhibitor inconclusive.
O=C1C2C3C=CC(C2C(=O)N1C1CCCCC1)C1C(=O)N(C2CCCCC2)C(=O)C31 (centres undefined) was read as HPGD inh -1.4%, ALDH1A1 block 2.82µM*, LMNA splice mod -6.5%, 12-hLO inh 10.6% and PNC inhibitor -2.0.
COc1ccc(C(=O)N2CCC3(CCCN(c4cccc(-c5ccccc5)c4)C3)CC2)cc1 was read as HPGD inh -23.2%, ALDH1A1 block 22.4µM* and 12-hLO inh -10.2%.
`CNc1c(N)c(=O)oc2ccccc12` gave ALDH1A1 block -23.2%.
`Cc1ccccc1OCc1ccc(-c2nc(C#N)c(N3CCC(C(N)=O)CC3)o2)o1` gave LMNA splice mod 11.4%[46 µM].
For O=C(CSc1ccccc1)N1CCc2c([nH]c3ccccc23)C1c1ccc(Cl)cc1 (centres undefined) the results were LMNA splice mod -6.1%[46 µM].
`CCOC(=O)C1=C(C)NC(C)=C(C(=O)OCC)C1c1ccc(C)o1` gave ALDH1A1 block 7.0%.
`COc1ccc(S(=O)(=O)N2CCN(Cc3ccc4c(c3)OCO4)CC2)cc1C` gave LMNA splice mod -1.6%[46 µM].
